Bioassay records: PubChem, several laboratories
AI-2 QS modul: Vibrio harveyi AI-2 quorum sensing modulators, primary screen, JMH597 strain, luminescence/OD600 ratio. Vibrio harveyi JMH597 AI-2 luminescence/OD600 ratio, 9 h; stronger effect = lower value; strain lacks LuxN and CqsS sensors; 0 = neutral-control median. AID 2094, 2009. hit rate 0.4% among 300,000. activity change, % at 7.5 µM; in the data active = activity change below about -75%, passing the limit was not always enough; inconclusive = no clear call, values can overlap the other calls;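 also: luminescence divided by OD600 gain over 9 h not by final OD600 alone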
HSF1 inhib: HSF1 inhibitors in luciferase reporter cells, primary screen, cell-based, NIH3T3, luminescence | NIH3T3-HGL HSE-luciferase, MG132-induced, luminescence 8 h; stronger effect = lower value | activity change, negative = inhibition, % at 7.5 µM (by protocol) | hit rate 0.77% among 300,000 | AID 2098, 2009;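 active = more than half of replicate wells show activity change below -50%, luminescence cut by over half; inconclusive = some wells, but at most half, below -50%; inactive = no replicate well below -50%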;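 also: luciferase reports HSF-1 transcriptional activity via heat shock element; 0% = median of DMSO wells and -100% = zero luminescence signal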
PG9 Ab binder: binders of HIV-1 gp120 antibody PG9, primary screen, biochemical, TR-FRET; HIV-1 gp120 / PG9 antibody interaction; TR-FRET gp120-PG9 antibody binding; inhibition, % at 6.7 µM; hit rate 0.43% among 360,000; AID 624416, 2012; in the data active = inhibition above about 8.5%
HSP90 refold inh: HSP90 inhibitors, primary screen, cell lysate, luminescence; hit rate 0.91% among 290,000; Rabbit reticulocyte lysate, luciferase refolding luminescence, 3 h; Heat shock protein HSP 90 (rabbit reticulocyte lysate; luciferase refolding); inhibition, % at 5.6 µM;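 active = inhibition above the screen-wide mean plus 3 SD, computed separately per campaign, cut at about 16% in these data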;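 also: 0% = DMSO wells and 100% = 60 µM geldanamycin wells; inhibitors lower the luminescence because luciferase stays unfolded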
SMARCA2 act: SMARCA2 (BRM) function activators, primary screen, cell-based, luminescence, high throughput | MG213 cells, MMTV-luciferase reporter, dexamethasone, overnight | activation, % at 9.1 µM | hit rate 1% among 370,000; in the data active = activation above about 7.8%;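 also: 0% = vehicle wells and 100% = reference activator wells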
FXN GAA850 act: FXN promoter activators, primary screen, cell-based, luciferase luminescence, HEK293 lucGAA850. HEK293 lucGAA850 FXN promoter luciferase reporter, 24 h; percent of 10 µM SAHA response. activation, % at 6 µM. hit rate 0.56% among 360,000. AID 540364, 2011;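 active = activation above the average of all compounds screened plus 3 SD, cutoff fixed separately per campaign, cut at about 7.5% in these data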;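 also: 0% = DMSO wells and 100% = 10 µM SAHA wells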
GAA30 FXN cntr: GAA30 FXN promoter activators, confirmation, counter-screen for GAA850 frataxin promoter activator project, cell-based, luminescence, HEK293, lucGAA30, triplicate; activation, % at 6 µM; HEK293 lucGAA30 FXN promoter luciferase, 24 h; DMSO = 0%, 5 µM ipriflavone = 100%; shares compounds with FXN GAA850 act; hit rate 66% among 1,900;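 active = mean activation above the mean of solvent-only control wells plus 3 SD, cut at about 22% in these data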;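 also: counterscreen of GAA850 promoter hits where activity marks nonselective or luminescence artifacts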
FXN GAA850 conf: FXN GAA850 promoter activators in reporter cells, confirmation, cell-based, luminescence, HEK293 lucGAA850, triplicate; activation, % at 6 µM; hit rate 86% among 1,900; shares compounds with FXN GAA850 act; AID 588351, 2011; HEK293 lucGAA850 FXN promoter luciferase reporter, 24 h; 100% = activation by SAHA;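 active = mean activation above a set limit taken from the primary screen, cut at about 8% in these data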;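 also: 0% = DMSO wells and 100% = 10 µM SAHA wells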
* hit, by the source's call; u = inconclusive; x = no result given. Sampled rows, rich in hits. Any-hit rate of the full collection: about 3.4%.

SMILES	AI-2 QS modul	HSF1 inhib	PG9 Ab binder	HSP90 refold inh	SMARCA2 act	FXN GAA850 act	GAA30 FXN cntr	FXN GAA850 conf
CCN(C(=O)COC(=O)c1ccc(Cl)cc1N)C1CCCCC1	8	11	2	6	-1	1	x	x
Cn1cc(CCOCc2ccccc2)c2ccccc21	x	x	0	x	4	x	x	x
O=C(Nc1ccccc1O)c1csc2c1CCCC2	23	39	1	-2	-1	11*	119*	44*
CC(=O)OCC(=O)C1(O)CCC2C3CC(C)C4=CC(=O)C=CC4(C)C3C(O)CC21C (stereo not drawn)	x	x	0	x	2	-2	x	x
CCOC(=O)c1c(C)oc2c1c(C=NCc1ccccn1)c(O)c1ccccc12	x	x	-2	5	-1	0	x	x
CCOc1ccc(NC(=O)c2cc(S(=O)(=O)N3CCCCC3)c[nH]2)cc1	13	-7	1	-2	-3	12*	4	3
Nn1c(SCC(=O)Nc2cccc3ccccc23)nnc1-c1cc(-c2ccccc2)n[nH]1	x	x	x	x	-2	x	x	x
COc1cccc(C2CC=C(C(=O)O)CN2S(=O)(=O)c2ccc(C)cc2)c1 (stereo not drawn)	x	x	x	x	-1	x	x	x
COC(=O)[C@]1(C)N[C@H](CN(C)C(=O)Nc2ccc(OC)cc2)[C@@H]2C(=O)N(Cc3ccccc3)C(=O)[C@@H]21	x	x	0	x	-3	8.3*	19	17*
C=CCSc1nnc(-c2ccc(Cl)cc2Cl)o1	19	28	-2	0	6	1	x	x
COC(=O)c1ccc(CSc2ncnc3c2sc2nc(N4CCOCC4)c4c(c23)CCCC4)o1	41	-2	7	4	-1	13*	12	15*
CS(=O)(=O)N1CCC(C(=O)Nc2cccc(Cl)c2Cl)CC1	24	0	0	-3	-4	1	x	x
Cc1cc(NC(=O)C(C)SCC(=O)Nc2cc(C(F)(F)F)ccc2N2CCCCC2)no1 (stereo not drawn)	-1	7	2	x	0	9.1*	24*	16*
CCCCNC(=O)C1(C)CCN1C(=O)c1cc(C)n(C(C)(C)C)n1 (stereo not drawn)	x	x	0	x	-5	-2	x	x
O=C(Nc1ccc(N2CCCC2)c(Cl)c1)c1ccc([N+](=O)[O-])o1	x	x	-2	3	6	18*	118*	70*
O=C(O)CN1C(=O)NC2(CCc3ccccc32)C1=O (stereo not drawn)	14	1	-3	-4	2	0	x	x
O=C(NNC(=O)C12CC3CC(CC(C3)C1)C2)c1ccccn1	64	9	0	4	3	10*	-130	-37
CCOC(=O)C1CCCN(C(=O)c2cccc(Cl)c2)CC1 (stereo not drawn)	x	x	1	x	-1	1	x	x
c1ccc(OCCCn2nnc(-c3ccc(N4CCOCC4)cc3)n2)cc1	6	16	1	3	-2	8.6*	20	8.6*
NNC(=O)c1ccc(COc2ccc3ccccc3c2)o1	5	17	-4	3	-4	1	x	x
OC1CCCN(c2c3c(nc4cc(-c5cccc(F)c5)nn24)CCCC3)C1 (stereo not drawn)	24	9	-2	2	5	14*	92*	32*
O=C(Nc1ccc(N2CCCCC2)cc1)c1ccc([N+](=O)[O-])o1	x	67	-4	5	3	13*	114*	67*
O=C(C1CCCN(S(=O)(=O)c2ccccc2[N+](=O)[O-])C1)N1CCN(Cc2ccccc2)CC1 (stereo not drawn)	x	x	x	x	-2	x	x	x
COC(=O)c1cccc(CC2(C)C(=O)Nc3cc(-c4ccccc4Cl)ccc32)c1 (stereo not drawn)	x	x	-1	x	-5	17*	58*	31*
CCCCOc1ccc(C(=O)NC2CCCCN(Cc3ccc(C)cc3)C2=O)cc1 (stereo not drawn)	x	x	x	x	-5	x	x	x
SMILES	AI-2 QS modul	HSF1 inhib	PG9 Ab binder	HSP90 refold inh	SMARCA2 act	FXN GAA850 act	GAA30 FXN cntr	FXN GAA850 conf
CCC(C)NC(=O)c1cnn2c(C)c3c(nc12)CCCC3 (stereo not drawn)	14	3	0	-1	0	7.8*	18	9.6*
COc1cccc(NC(=O)c2ccc3nc(C)sc3c2)c1	4	-19	-1	-8	2	7.6*	120*	40*
COc1ccccc1NC(=O)N(Cc1ccccc1)c1ccccn1	-1	7	5	2	-6	9.7*	38*	20*
CC(=O)c1ccc2oc3ccccc3c(=O)c2c1	35	-1	0	-9	4	8.6*	87*	33*
O=C(Nc1nncs1)c1ccc(N2C(=O)C3C4C=CC(C4)C3C2=O)cc1 (stereo not drawn)	23	-7	1	-2	-4	-2	x	x
CN1CCN(C2CN(Cc3cn(Cc4ccc(F)cc4)nn3)S(=O)(=O)C2)CC1 (stereo not drawn)	x	x	0	x	-5	x	x	x
CCn1c(-c2ccccc2)csc1=Nc1ccc(O)cc1	-26	-7	0	-4	1	9.3*	99*	37*
COc1cc(-c2nnc(COC(=O)c3cccn3C)o2)cc(OC)c1OC	45	-4	0	0	-2	2	x	x
CN(C)CCCN(C(=O)CCS(=O)(=O)c1ccccc1)c1nc2cc3c(cc2s1)OCO3	20	33	-1	-6	-4	1	x	x
COCc1cc(N2CCNC[C@H]2C)ccc1N1C[C@@H](C)O[C@@H](C)C1	x	x	-1	x	0	x	x	x
O=C(N/N=C/c1ccc(O)cc1)Nc1cccc2nsnc12	24	-18	-1	1	7	11*	57*	37*
Cc1ccsc1C(=O)N1CCc2ccccc2C1	12	7	0	6	0	8.4*	43*	15*
CCCCC(=O)N/N=C/c1ccc(Sc2cccc3cccnc23)o1	17	9	1	4	2	15*	25*	7.7*
COc1ccc(NC(=S)Nc2ccccn2)c(OC)c1	2	13	2	0	-3	8.1*	107*	46*
